According to PubChem BioAssay AID485270 (The Scripps Research Institute Molecular Screening Center, 2010):
Hit rate of the full screen: of about 330,000 compounds, about 5,800 (1.8%) were called active. This is one part of a sample in which actives are shown more often than they occur. A number with no mark means an inactive call. Cut-off read from the data, not from the text of the source: active = inhibition mostly above about 38% (no sharp cut-off); inactive = mostly below about 40%.

These molecules were tested against Orexin/Hypocretin receptor type 1 (Homo sapiens) (UniProt O43613) (assay: antagonists of human orexin 1 receptor (OX1R) (AID 485270;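 note: 0% = agonist challenge alone and 100% = reference antagonist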)). Details: OX1R-expressing cells, FRET antagonist read-out; at 6.6 µM; active compounds read high.
Orexin/Hypocretin receptor type 1 (Homo sapiens), sequence (O43613 whole entry, looked up): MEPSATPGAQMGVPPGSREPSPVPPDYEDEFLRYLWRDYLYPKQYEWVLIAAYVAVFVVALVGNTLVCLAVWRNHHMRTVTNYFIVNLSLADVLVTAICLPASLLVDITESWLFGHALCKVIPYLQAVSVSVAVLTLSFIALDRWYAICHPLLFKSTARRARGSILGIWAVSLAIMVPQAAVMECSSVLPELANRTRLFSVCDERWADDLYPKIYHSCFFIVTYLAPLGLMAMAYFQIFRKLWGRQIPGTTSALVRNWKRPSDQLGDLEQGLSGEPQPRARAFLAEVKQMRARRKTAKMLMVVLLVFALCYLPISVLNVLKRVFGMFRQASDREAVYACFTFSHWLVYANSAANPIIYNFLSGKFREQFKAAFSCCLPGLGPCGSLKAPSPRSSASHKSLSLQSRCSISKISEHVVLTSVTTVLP
Work on CCCCNc1c(-c2ccc(OC)c(Sc3ccc(OC)cc3)c2)nc2ccc(Cl)cn12 yielded an inhibition of 13.3%. In the case of Cc1ccc(-c2cccc([C@H]3[C@@H]4C=CC[C@@H](C)[C@@H]4C(=O)N3Cc3ccccc3)c2)cc1, the inhibition was 5.7%. Work on O=C(COC(=O)c1ccccc1O)NCc1ccco1 yielded an inhibition of 9.75%. With CC[C@@H](C)[C@@H]1CN([C@@H](C)CN2CCC[C@H]2CN2C(N)=NC[C@H]2C(C)C)C(=N)N1CCc1ccc(Cl)c(Cl)c1 the inhibition was -3.86%. For Fc1ccc(Nc2nnns2)cc1, the inhibition was 11.1%. O=C(COC(=O)C1CCCO1)Nc1nc(-c2ccc(F)cc2)cs1 (stereo not drawn) showed an inhibition of 5.35%. With COc1ccc2oc(=O)c(C(=O)N3CCCC3)cc2c1 the inhibition was 0.49%. For O=C(CCCNS(=O)(=O)c1cccc2nsnc12)NCCN1CCN(c2ccccc2F)CC1, the inhibition was 26.2%. Molecule CC(NC(=O)c1ccccc1F)c1cccc2ccccc12 (stereo not drawn) has an inhibition of 29.1%. COc1ccc(C(CNC(=O)c2ccc(S(=O)(=O)Nc3ccccc3C)cc2)N2CCOCC2)cc1 (stereo not drawn) showed an inhibition of 8.1%. In the case of O=C(Nc1cc(S(=O)(=O)Nc2ccc(Cl)cc2)ccc1O)c1ccc(F)cc1F, the inhibition was 8.71%. In the case of CN(C(=O)COC(=O)Cc1ccccc1[N+](=O)[O-])C1CCS(=O)(=O)C1 (stereo not drawn), the inhibition was 3.39%. O=C(Nc1ccc(C(=O)N2CCCCC2)cc1)c1cccc([N+](=O)[O-])c1 gave an inhibition of 4.33%. Work on O=C1NC[C@@H](c2ccccc2)OC(=O)[C@H](Cc2ccc(F)cc2)CC/C=C/C[C@H]1CC(=O)N(CCO)Cc1ccccc1 yielded an inhibition of 28.2%. COc1ccc2sc(-c3ccc(S(C)(=O)=O)cc3)c(C#Cc3cncn3C)c2c1 was tested, and the inhibition was 6.52%. CCC(C(=O)NCc1ccc(OC)cc1)n1nc(C)n2c(cc3occc32)c1=O (stereo not drawn) gave an inhibition of 9.82%. For O=C1CCC[C@@H]2CC(N3CCCCC3)C[C@@H]3CCN1[C@H]23 (stereo partly drawn), the inhibition was 5.93%. For COc1ccc(NC(=O)N(C)C[C@H]2Oc3ccc(NC(=O)C4CC4)cc3C(=O)N([C@H](C)CO)C[C@@H]2C)cc1, the inhibition was 9.29%. With Cc1ccc(OCC(=O)Nc2ccccc2C(=O)NC2CC2)cc1 the inhibition was 7.7%. With COc1cc(C=NNC(=O)c2cccnc2)ccc1OC(=O)c1ccccc1F the inhibition was 8.6%. In the case of Cc1oc2cc([N+](=O)[O-])c(O)c([N+](=O)[O-])c2c1C(=O)c1ccc(Br)cc1, the inhibition was 67.5% (active). CC(C)(C)OC(=O)CNC(=O)c1[nH]cnc1C(=O)N[C@@H](CCCCN)C(=O)OC(C)(C)C gave an inhibition of 10.9%. O=C(NCCN1C(=O)S/C(=C\c2cccnc2)C1=O)c1ccc(S(=O)(=O)N2CCCC2)cc1 showed an inhibition of 41%. O=C1c2ccccc2C(=O)c2c1cccc2N1CCN(C/C=C/c2ccccc2)CC1 was tested, and the inhibition was 20.4%. For CNc1ccc(NC(C)=O)cc1[N+](=O)[O-], the inhibition was 59.9% (active). With COc1ccc(NC(=O)CSc2nnc(-c3cccs3)n2Cc2ccco2)cc1OC the inhibition was 41.6% (active). Molecule Cc1ccc(CNC(=O)COC(=O)C2CCC2)cc1 has an inhibition of 8.9%. In the case of CC(C)(C)c1cnnn1-c1ccc([N+](=O)[O-])cc1, the inhibition was 29.6%. In the case of CC(C)CC1(C)NC(=O)N(CC(=O)Nc2ccc3c(c2)OCCO3)C1=O (stereo not drawn), the inhibition was 5.05%. CCC(C)(C)NC(=O)C(c1ccccn1)N(C(=O)c1csnn1)c1ccccc1 (stereo not drawn) was tested, and the inhibition was 6.1%. In the case of Cc1ccc(CNC(=O)Cn2cnc3c(NCc4ccccc4)ncnc32)o1, the inhibition was 13.2%. For COc1cc(SC)ccc1C(=O)NNC(=O)C1COc2ccccc2O1 (stereo not drawn), the inhibition was 9.65%. O=C(CN1C(=O)NC2(CCCC2)C1=O)Nc1cc(C(F)(F)F)ccc1N1CCOCC1 showed an inhibition of 6.5%. COc1cc(OC)cc(C(=O)NNC(=O)Cc2cccs2)c1 was tested, and the inhibition was 1.69%. CC[C@]12c3[nH]c4ccc(Cl)cc4c3CCN1C(=O)[C@@H](CC(=O)NCCCOC)C[C@@H]2C(=O)N1CCN(C(=O)c2ccco2)CC1 showed an inhibition of 1.35%. With CCN(CC)CCN1C(=O)C(=O)/C(=C(/O)c2ccc(OC)c(OC)c2)C1c1ccccn1 (stereo not drawn) the inhibition was 51.5% (active). In the case of COc1ccc2c(CC(=O)NNC(=O)c3ccccc3F)coc2c1, the inhibition was 7.98%. In the case of COc1ccc(-n2c(C)cc(C(=O)CSc3nnc(-c4cccs4)o3)c2C)cc1, the inhibition was 39.4% (active). Molecule CCN1/C(=C/c2ccc3ccc(C)cc3[n+]2CC)Sc2ccccc21 has an inhibition of 38.5%. With Cc1cc(C(=O)NC2CCCc3c2cnn3-c2cccc(C)c2C)c(C)o1 (stereo not drawn) the inhibition was 81% (active). Work on Cc1ccc(S(=O)(=O)N2CCN(C(=O)COC(=O)CNC(=O)c3ccc(C(C)(C)C)cc3)CC2)c(C)c1 yielded an inhibition of 1.85%. In the case of CCOc1ccc(CCNC(=O)C(CC)n2nc(C)n3c(cc4sccc43)c2=O)cc1OCC (stereo not drawn), the inhibition was 92.1% (active). With COc1ccc(S(=O)(=O)Nc2ccccc2C(=O)N2CCCC2)cc1C the inhibition was 15.3%. COc1ccc(/C=N/NC(=O)c2ccc3c(c2)OCCO3)c(OC)c1 was tested, and the inhibition was 22.9%. With Cc1cccc(N(CC(=O)N=Nc2c(O)[nH]c3ccccc23)S(C)(=O)=O)c1C the inhibition was 5.48%. C[n+]1ccccc1C1CCCC/C1=N\Nc1ccc([N+](=O)[O-])cc1[N+](=O)[O-] (stereo not drawn) was tested, and the inhibition was 93.3% (active). Work on CN(Cc1ccc(F)cc1)C(=O)CN1C(=O)c2ccccc2S1(=O)=O yielded an inhibition of 13.1%. CSc1ccc(/C=N\NC(=O)CC(=O)NC(C)C)cc1 was tested, and the inhibition was 9.93%. O=C(CCCCCN1C(=O)c2cccc3cccc(c23)C1=O)NCc1ccco1 gave an inhibition of 9.93%. O=C(Nc1nccs1)C1CCCN1S(=O)(=O)c1cccc2cccnc12 (stereo not drawn) was tested, and the inhibition was 47.1% (active). For Cc1ccccc1S(=O)(=O)N1[C@@H](c2cccc(Cl)c2)C(C(=O)O)=CC[C@H]1c1ccc(Cl)cc1, the inhibition was 90.2% (active). In the case of O=C(Cn1cnc2c(OCc3ccccc3)ncnc21)NCCCn1ccnc1, the inhibition was -0.28%. O=C(N[C@H]1C/C=C\C(c2cccc(F)c2)N(Cc2ccccc2)C(=O)C1)OCC1c2ccccc2-c2ccccc21 (stereo partly drawn) was tested, and the inhibition was 5.38%.
